Laboratory results: PubChem BioAssay (NCI)
Compounds without any hit were thinned out: in the full panel of roughly 79,000, 15% have a hit. Rule as the data show it: active = growth inhibition above about 70%; inactive = the rest.

Tests used:
[1] = NCI Yeast Anticancer Drug Screen. Data for the rad50 strain (AID 155);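 also: 0% = growth of vehicle-only cultures of the same strain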; settings: S. cerevisiae rad50 strain growth inhibition; at 50.0 µM; stronger effect = higher value
How it was run: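 Growth of the mutant yeast was measured after compound exposure and referenced to vehicle-treated cultures.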

[2] = NCI Yeast Anticancer Drug Screen. Data for the mec2-1 strain (AID 157); settings: S. cerevisiae mec2-1 strain, at 50.0 µM, stronger effect = higher value
How it was run: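 Yeast mec2-1 mutant treated with compound. Readout: growth inhibition vs vehicle controls.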

[3] = NCI Yeast Anticancer Drug Screen. Data for the sgs1 mgt1 strain (AID 161);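 also: 0% = growth of cultures given vehicle only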; settings: S. cerevisiae sgs1 mgt1 strain, at 50.0 µM, stronger effect = higher value
How it was run: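 Inhibition of yeast growth, normalised to vehicle-treated controls, is reported for a strain bearing genetic alterations in DNA damage repair.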

[4] = NCI Yeast Anticancer Drug Screen. Data for the cln2 rad14 strain (AID 165);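 also: 0% = growth equal to vehicle treated cultures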; settings: S. cerevisiae cln2 rad14 strain, at 50.0 µM, stronger effect = higher value
How it was run: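 cln2 rad14 yeast strain; compound exposure; growth inhibition read vs vehicle controls.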

[5] = NCI Yeast Anticancer Drug Screen. Data for the bub3 strain (AID 167); settings: S. cerevisiae bub3 mutant strain, at 50.0 µM, stronger effect = higher value
How it was run: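 Whole-cell yeast assay. The mutant strain was incubated with compounds, and growth inhibition was determined by comparison with vehicle-treated cells.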

[6] = NCI Yeast Anticancer Drug Screen. Data for the mlh1 rad18 strain (AID 175); settings: S. cerevisiae mlh1 rad18 strain growth inhibition; at 50.0 µM; stronger effect = higher value
How it was run: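 Yeast w/ defined DNA-repair lesions; compound exposure; growth vs vehicle controls → % inhibition.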

Measured: growth inhibition

CCOc1ccccc1NC(=O)CCl
inactive: [1] 16.4% | [2] 3.2% | [3] 8.6% | [4] -5.2% | [5] 18.9% | [6] 39.9%

CC(=O)[C@@]1(O)CC[C@H]2[C@@H]3CC[C@@H]4CC(=O)CC[C@]4(C)[C@H]3[C@@H](O)C[C@@]21C
inactive: [1] -19.9% | [2] -1.9% | [3] -3% | [4] -51.6% | [5] 11.1% | [6] -13.5%

O=S(=O)(O)c1cccc2cccnc12
inactive: [1] 4.3% | [2] 1.95% | [3] 7% | [4] -14.6% | [5] 10.4% | [6] -0.5%

O=C(c1ccccc1O)N1CCCC1
inactive: [1] 19.6% | [2] 7.15% | [3] 19.9% | [4] 14.8% | [5] 2.15% | [6] 10.8%

Nc1ccc(F)c(Cl)c1F
inactive: [1] -11% | [2] -7.8% | [3] -14.3% | [4] -24.8% | [5] -1.75% | [6] -1.8%

NC(=S)N/N=C/c1ccc(OC(=O)COc2ccccc2)cn1
inactive: [1] -2.8% | [2] -13.4% | [3] 14.3% | [4] 7.45% | [5] -11% | [6] 9.9%

ClCc1cccc2c(CCl)cccc12
inactive: [1] 59.6% | [2] -6.25% | [3] 0.9% | [4] 33% | [5] -14.7% | [6] 12.4%

O=C1Nc2ccccc2/C1=C\c1ccccc1O
inactive: [1] 25.2% | [2] -1.75% | [3] 12.2% | [4] 6.8% | [5] 17.4% | [6] 23.4%

C=CCC(O)C=C (stereo not drawn)
inactive: [1] 10.3% | [2] -14.9% | [3] 5.4% | [4] -0.8% | [5] -5.35% | [6] 12.4%

ClCC(Cl)C1CCC(Cl)C(Cl)C1 (stereo not drawn)
inactive: [1] 10.5% | [2] 6.1% | [3] -7.85% | [4] -3.9% | [5] 8.65% | [6] 19.8%

C=COC(=O)C(C)(C)C
inactive: [1] 8.3% | [2] -13.8% | [3] 14.9% | [4] 21.4% | [5] -0.45% | [6] 31.5%

COC1OC(C(COC(C)=O)OC(C)=O)C(OC(C)=O)C(OC(C)=O)C1OC(C)=O (stereo not drawn)
inactive: [1] 13.8% | [2] 1.75% | [3] 4.35% | [4] -46.5% | [5] 52.2% | [6] -14.8%

CC(=O)c1cc(O)ccc1O
inactive: [1] -6.45% | [2] -10.1% | [3] 10.3% | [4] -11.1% | [5] -2.6% | [6] 1.8%

OC1Cc2ccccc2C1
inactive: [1] -32.5% | [2] -26.4% | [3] -17.6% | [4] -31.8% | [5] -28.1% | [6] -18.6%

Cn1c(=O)c2[nH]c(CCCCC(=O)O)nc2n(C)c1=O
inactive: [1] -7.8% | [2] -13.2% | [3] -34.1% | [4] -20.9% | [5] -39.4% | [6] 4.2%

C=C(C)[C@@H]1CC[C@]2(CO)CC[C@]3(C)[C@H](CC[C@@H]4[C@@]5(C)CC[C@H](O)C(C)(C)[C@@H]5CC[C@]43C)[C@@H]12
inactive: [1] 15.6% | [2] -4.3% | [3] -18.1% | [4] 11.8% | [5] -11.7% | [6] 29.1%

S=c1nc2[nH]c3ccccc3c2n[nH]1
inactive: [1] 8.45% | [2] -17.9% | [3] -5.65% | [4] -7.3% | [5] -8.95% | [6] 6.45%

O=C1C=CC(=O)C2=C1CCCC2
inactive: [1] 17.1% | [2] 10.9% | [3] 10.3% | [4] -9.75% | [5] -20.2% | [6] 26.9%

CC(=O)c1ccc(C)cc1
inactive: [1] -1.75% | [2] 6.1% | [3] -28.8% | [4] -2.8% | [5] -36% | [6] -11.6%

CC(C)N(C(=O)c1ccccc1)C(C)C
inactive: [1] 20.2% | [2] 26.2% | [3] 29.4% | [4] -20.1% | [5] -7.35% | [6] 2.35%

CC(C)N(CCCC#N)C(C)C
inactive: [1] 9.9% | [2] -11.6% | [3] -5.25% | [4] 10.4% | [5] -17.2% | [6] 8.05%

S=C(Sc1ccc(Cl)cc1)Sc1ccc(Cl)cc1
inactive: [1] 46.5% | [2] 19.9% | [3] 54% | [4] 23.1% | [5] 29.6% | [6] 24.1%

COc1c(CNC(=O)CCl)cc2[nH]c(C)cc2c1CNC(=O)CCl
inactive: [1] 4.9% | [2] 4.95% | [3] 17.3% | [4] 2.2% | [5] 9.7% | [6] -25.9%

C[n+]1cc2cc3c(cc2c2ccccc21)OCO3
inactive: [1] 23.5% | [2] 35% | [3] 30% | [4] 13.1% | [5] 26.9% | [6] 39.5%

CC1CC(C)S(=O)(=O)C1 (stereo not drawn)
inactive: [1] -35% | [2] -30.9% | [3] -39% | [4] -14.9% | [5] -39.8% | [6] -2%

Clc1ncnc2nc[nH]c12
inactive: [1] -1.9% | [2] -1% | [3] 15.5% | [4] 16.9% | [5] 0.35% | [6] -39.4%

O=C(O)c1cccc(-n2ncc(Cl)c(Cl)c2=O)c1
inactive: [1] 8.4% | [2] -0.95% | [3] 19.2% | [4] 19% | [5] 21.4% | [6] 19.6%

CSc1cnc2ccccc2n1
inactive: [1] 5.55% | [2] -5.95% | [3] -10.6% | [4] 13.1% | [5] -0.85% | [6] -3.9%

Cc1[nH]nc(C(N)=O)c1[N+](=O)[O-]
inactive: [1] -0.75% | [2] 4.95% | [3] 20.2% | [4] -36.8% | [5] -6.7% | [6] 0.35%

C/C=C/C1OCC(CC)C(CCC)O1 (stereo not drawn)
inactive: [1] 36% | [2] 11.2% | [3] 1.85% | [4] -36.8% | [5] -17.9% | [6] -1.15%

CCCCNc1ccc(-c2ccc(NCCCC)cc2)cc1
inactive: [1] 31.9% | [2] 4.3% | [3] -3.8% | [4] -36.1% | [5] -5.3% | [6] 59.5%

CC(C)C1CCC(C)C(O)C1 (stereo not drawn)
inactive: [1] 26.7% | [2] 6.35% | [3] 8.55% | [4] 8.9% | [5] -0.55% | [6] 12.8%

CC(C)N1CC(=O)N2CSCC2C1=O (stereo not drawn)
inactive: [1] 14.1% | [2] 8.3% | [3] 9.8% | [4] -6.85% | [5] 13.1% | [6] 3.25%

CCOc1ccc(C(=O)NCC(C)C)cc1
inactive: [1] -1.2% | [2] 2.4% | [3] 26.6% | [4] -14.1% | [5] 9% | [6] -13.7%

COc1ccc(NNS(=O)(=O)O)cc1
inactive: [1] 1.45% | [2] 4.7% | [3] 21.7% | [4] -10.8% | [5] -1.65% | [6] 4%

C/C(=N\O)c1ccccn1
inactive: [1] -7.6% | [2] -16.4% | [3] -17.9% | [4] 1.15% | [5] -8.85% | [6] 1.45%

O=C1CSc2ccccc2N1
inactive: [1] -35% | [2] -8.45% | [3] 32% | [4] -12.7% | [5] 1.3% | [6] 11.2%

O=C(Nc1ccccc1)c1ccco1
inactive: [1] 12.3% | [2] 33.2% | [3] 13.8% | [4] -0.6% | [5] -1.55% | [6] 11.2%

O=c1[nH]c(=O)c2cc(Cl)cc(Cl)c2[nH]1
inactive: [1] -2.05% | [2] -15.3% | [3] -1.4% | [4] 14% | [5] 9.25% | [6] 7.3%

C1CCc2onc(-c3noc4c3CCCCC4)c2CC1
inactive: [1] -9.45% | [2] -15.8% | [3] -19.1% | [4] -1.1% | [5] -21.4% | [6] 2.8%

N#C/C(=C\NC(=S)N=Nc1c(O)[nH]c2ccccc12)c1nc2ccccc2s1
inactive: [1] 10.1% | [2] 2.3% | [3] 29.1% | [4] -10.1% | [5] 17.9% | [6] 14.5%

CCOC(=O)c1ccc(NC(C)=O)o1
inactive: [1] -10.3% | [2] 11.3% | [3] -3.35% | [4] -23.1% | [5] -5.35% | [6] 11.1%

CCCC(=O)c1cccs1
inactive: [1] 3.25% | [2] 9.85% | [3] 10.8% | [4] -11.3% | [5] -4.1% | [6] 11.9%
